The campaign covered roughly 140,000 compounds. About 2,100 (1.5%) were called active. The entries come from a sample that favours actives as a whole. A number with no mark means an inactive call. Cut-off read from the data, not from the text of the source: active = protection mostly above about 24% (no sharp cut-off); inactive = mostly below about 26%.
Experiment: compounds protecting cells from measles virus cytopathic effect, primary screen, measles RdRp inhibitor project, single point, MLSMR library, absorbance (AID 841)
Conditions: Measles virus-infected cells, CPE protection, at 4 µM, active compounds read high

Row | Compound | protection (pct of control)
1 | COc1cc(/C=N\NC(=O)c2nonc2N)c(OC)cc1Br | 4.84%
2 | CS(=O)(=O)c1ccc2nc(NC(=O)CN3CCCCCC3)sc2c1 | 4.57%
3 | O=C(NNc1ccccn1)c1ccc(Cl)nc1 | 3.74%
4 | COc1cc(/C=C2/C(=O)ON=C2C)ccc1OCc1ccccc1F | 6.29%
5 | Cc1nn(-c2ccccc2)c(Cl)c1C(=O)Nc1ccccc1 | 5.22%
6 | CCCOC(=O)c1[nH]c2c(c1C)C(=O)CC(c1cc(OC)c(OC)c(OC)c1)C2 (stereo unspecified) | 2.5%
7 | Fc1ccc(CNCc2ccc(Br)cc2)cc1 | 8.72%
8 | Cc1ccc2nc(SCc3cn4c(C)cc(C)nc4n3)[nH]c2c1 | 15.7%
9 | Cc1ccc(C)c(OCC(=O)N2CCN(C(=O)c3ccco3)CC2)c1 | 10.9%
10 | CSCc1cc(N(C)C)nc(SCc2ccc(Cl)cc2Cl)n1 | 3.22%
11 | CCOc1ccc(/C=N/NC(=O)C(C)Sc2ccccn2)cc1OCC (stereo unspecified) | 3.61%
12 | Cc1ccc(-c2nc3ccccc3[nH]2)cc1N | 6.87%
13 | CC(=O)NNC1=Nc2ccccc2N(C)C(C)C1 (stereo unspecified) | 14.9%
14 | COc1ccccc1Oc1ccc(N/C=C2/CCCC2=O)cc1 | 24.8%
15 | Cc1cccc(NC(=O)/C=C/c2ccc3c(c2)OCO3)n1 | 46.6% (active)
16 | CCCCCC(=O)NC(=S)NNC(=O)c1ccc([N+](=O)[O-])cc1 | 3.27%
17 | Cc1ccnc(NC(=O)Cn2ccc([N+](=O)[O-])n2)c1 | 6.33%
18 | C/C(=N\NC(=O)Cc1ccc(F)cc1)c1ccc(F)cc1 | 16.1%
19 | CCOC(=O)c1c(NC(=O)Cn2nc(C(F)(F)F)cc2C)sc2c1CCC2 | 20.5%
20 | Cc1cccc(-n2c(N)cc(=O)nc2SC(C)C(=O)NC2CCCCC2)c1 (stereo unspecified) | 20.2%
21 | NC(=O)Cc1ccc2sc(-c3ccccc3)nc2c1 | 30.1%
22 | Cc1cc(=O)n2nc(N3CCCC(C(=O)NCCC4=CCCCC4)C3)sc2n1 (stereo unspecified) | 38.4% (active)

Row | Compound | protection (pct of control)
23 | CCCCc1ccc(NC(=S)N2CCCC(CO)C2)cc1 (stereo unspecified) | 11.5%
24 | COc1ccc(NC(=O)Nc2ccc3nc(C)c(C)nc3c2)cc1 | 2.45%
25 | Cn1cnc(C(F)(F)F)c1-c1ccc([N+](=O)[O-])cc1 | 14.3%
26 | c1n[nH]c(NCc2ccc3c(c2)OCO3)n1 | 47.6% (active)
27 | Cc1ccc(S(=O)(=O)NCC(=O)N(CC(=O)NC(C)(C)C)Cc2cccs2)cc1 | 32.1% (active)
28 | CCN(CC)C(=O)c1sc(NC(=O)c2ccco2)c(C#N)c1C | 10.4%
29 | C=CCn1c(=N)n(CC(O)COc2ccc(OC)cc2)c2ccccc21 (stereo unspecified) | 19.9%
30 | CC(=C1C(=O)c2ccccc2C1=O)N1CCN(c2ccccn2)CC1 | 4%
31 | Cc1nnc(SCC(=O)N/N=C/c2cn(-c3ccccc3)nc2-c2ccc(F)cc2)n1-c1ccccc1 | 50.4% (active)
32 | O=C(CN1C(=O)/C(=C\c2ccccc2F)SC1=S)Nc1nc2ccccc2s1 | 6.1%
33 | OC(COc1ccccc1)Cn1cc(Br)cn1 (stereo unspecified) | 17.3%
34 | Cc1ccc(N(C(=O)C(F)(F)F)C(C(=O)NC2CCCCC2)c2ccncc2)cc1C (stereo unspecified) | 29.7%
35 | O=C(Cn1nc(Cc2cccnc2)c2ccccc2c1=O)NCC1CCCO1 (stereo unspecified) | 2.54%
36 | COc1cc(C)c(C(C)C)cc1S(=O)(=O)n1ccnc1 | 24.3%
37 | Cc1ccc(-c2cc(C(=O)N/N=C/C=C/c3ccccc3)n[nH]2)o1 | 25.7%
38 | CC1=C(C(=O)Nc2cc(C)ccn2)C(c2cnn(C)c2)C2=C(CC(c3ccccc3)CC2=O)N1 (stereo unspecified) | 4.9%
39 | CCOC(=O)c1sc(NC(=O)CSc2ncccn2)c(C#N)c1C | 12.3%
40 | CC(=O)Nc1ccc(S(=O)(=O)NC2(C(F)(F)F)C(=O)Nc3c2c(=O)[nH]c(=O)n3Cc2ccccc2)cc1 (stereo unspecified) | 10.5%
41 | CCc1cccc(NC(=O)CCC(=O)O)c1 | 4.18%
42 | CC(=O)c1sc2nc(SCC(=O)N3CCCCC3)[nH]c(=O)c2c1C | 61.4% (active)
43 | O=C(N/N=C/c1cc([N+](=O)[O-])ccc1O)/C(=C\c1cccs1)NC(=O)c1ccccc1 | 3.64%
44 | CCCc1cc(=O)n2[nH]c(SCc3ccccc3)nc2n1 | 90% (active)

Row | Compound | protection (pct of control)
45 | COc1ccc(OC)c(-n2nnnc2SCC(=O)Nc2cc(C)ccc2OC)c1 | 17.2%
46 | COc1ccc(CCNC(=O)C2CCN(c3nn4c(=O)cc(C)nc4s3)CC2)cc1OC | 0.06%
47 | COc1ccc(C)cc1NC(=O)CSc1ccc(Cl)cc1 | 9.52%
48 | CCCCCC(=O)Nc1ccc(C(=O)N/N=C/c2ccc([N+](=O)[O-])cc2)cc1 | 25.1%
49 | COc1ccc(Br)cc1CN(C)CC(=O)Nc1cc([N+](=O)[O-])ccc1OC | 4.74%
50 | CC(C)CNC(=O)COC(=O)/C=C/c1ccco1 | 16.1%
51 | COc1ccc(NC(=O)Cn2c(=O)n(Cc3ccco3)c(=O)c3ccccc32)cc1 | 4.73%
52 | Cc1ccc(-n2c(SCC(=O)Nc3ncc(Cl)cc3Cl)nc3ccccc32)cc1 | 45.3% (active)
53 | Cc1noc(/C=C/c2ccco2)c1S(=O)(=O)N1CCC(C(=O)Nc2ccc(Cl)cn2)CC1 | 7.95%
54 | Cc1cccc(-n2c(SCC(N)=O)nc3c(c2=O)C2(CCCCC2)Cc2ccccc2-3)c1 | 29.9% (active)
55 | CCN(CC)S(=O)(=O)c1cc([N+](=O)[O-])ccc1N=Nc1c(O)n(C)c2ccccc12 | 4.65%
56 | Cc1n[nH]c(=S)n1/N=C/c1ccc(Br)o1 | 7.57%
57 | CCc1cc(C(=O)OC)c(NC(=O)CC2Sc3ccc(C(F)(F)F)cc3NC2=O)s1 (stereo unspecified) | 11.3%
58 | CCCC(C)C(=O)OCC(=O)Nc1c(Br)cc(C)cc1Br (stereo unspecified) | 5.66%
59 | COc1cc(/C=N/n2c(C)n[nH]c2=S)ccc1OCc1ccccc1 | 79.2% (active)
60 | COc1cc(/C=C/C(=O)OCC(=O)Nc2cccc(Oc3ccccc3)c2)ccc1O | 11.5%
61 | O=C(CSc1nc2c(cnn2-c2ccc(F)cc2)c(=O)[nH]1)N1CCCCCC1 | 6.65%
62 | O=C(NNC1CC(=O)N(c2cccc(Cl)c2)C1=O)c1cccnc1 (stereo unspecified) | 8.5%
63 | N#CCSc1nc2c(c(=O)n1Cc1ccccc1)C1(CCCC1)Cc1ccccc1-2 | 1.58%
64 | O=C1CC(c2cccc(F)c2)C2=C(CCCC2=O)N1 (stereo unspecified) | 11.2%
65 | O=C(CN1C(=O)c2cccc3cccc(c23)C1=O)N1CCCCC1 | 4.32%
66 | CN(Cc1ccccc1)C(=O)COC(=O)c1ccccc1Nc1ccccc1 | 18.6%

Row | Compound | protection (pct of control)
67 | CCc1cccc(CC)c1NC(=O)COc1ccccc1C(=O)c1cc(C#N)c(=O)n(C2CCCCC2)c1 | 11.3%
68 | Cc1nc(Cl)c2oc3ccccc3c2n1 | 18.2%
69 | COc1cccc2c1OCC1COc3c(c(=O)n(C)c(=O)n3C)C21 (stereo unspecified) | 23.9%
70 | Cc1ccccc1C(OCCN(C)C)C1CCCCC1 (stereo unspecified) | 53.1% (active)
71 | COCc1c(C(=O)N/N=C/C2CC=CCC2)nnn1-c1nonc1N (stereo unspecified) | 5.58%
72 | COc1ccccc1CC(=O)Nc1ccc([N+](=O)[O-])cc1OC | 14.5%
73 | COc1ccc([C@H]2[C@H](C(C)=O)N3N=Cc4ccccc4C3C23C(=O)OC(C)(C)OC3=O)cc1 (stereo partly specified) | 9.43%
74 | COc1cc(OC)nc(NC(=O)CCl)n1 | 15.4%
75 | CC(NC(=O)CSc1nc2c(cc1C#N)CN(C)CC2)c1ccccc1 (stereo unspecified) | 48.7% (active)
76 | CCCCNS(=O)(=O)c1ccc2nc(SCC(=O)Nc3cc(C)cc(C)c3)[nH]c2c1 | 6.86%
77 | COC(=O)c1ccc(C(=O)OC)c(NC(=S)N2CCN(c3ccc(F)cc3)CC2)c1 | 54.6% (active)
78 | CC(C)(C)NC(=O)CN(Cc1cccs1)C(=O)CNS(=O)(=O)c1ccccc1 | 4.11%
79 | COc1cc(OC)cc(C(=O)Nc2ncc3c(n2)CC(C)(C)CC3=O)c1 | 9.7%
80 | COc1ccc(Br)cc1C(=O)NC(=S)Nc1cc(-c2nc3ccccc3[nH]2)ccc1C | 3.52%
81 | O=C(COc1ccc([N+](=O)[O-])cc1)Nc1ccc(N2CCCC2)cc1 | 18.8%
82 | CCc1nc(Nc2ccc3nccnc3c2)c2oc3ccccc3c2n1 | 5.78%
83 | CC1(C)CC(=O)C(C=NCc2cccnc2)=C(O)C1 | 2.03%
84 | CCCc1cc(-c2n[nH]c(=S)n2Cc2ccccc2)cs1 | 18%
85 | CCc1ccc(NC2Nc3cc(C)nn3S2)cc1 (stereo unspecified) | 40.8% (active)
86 | COc1ccc(C2CC(c3ccccc3)=NN2C(=O)c2ccc(Cl)c([N+](=O)[O-])c2)cc1 (stereo unspecified) | 5.64%
